Several values for one entry are separate records, joined by “and”; a condition that tells them apart may be missing. Identical values can stand only once. The whole screen tested about 360,000 compounds, of which about 3,700 (1%) were called active. Rule as the data show it: active = activation above about 30%; inactive = the rest. What follows is part of a selection rich in actives, with near analogues and random picks from the rest.

Sequence of D(1A) dopamine receptor (Homo sapiens) (P21728 whole entry, looked up): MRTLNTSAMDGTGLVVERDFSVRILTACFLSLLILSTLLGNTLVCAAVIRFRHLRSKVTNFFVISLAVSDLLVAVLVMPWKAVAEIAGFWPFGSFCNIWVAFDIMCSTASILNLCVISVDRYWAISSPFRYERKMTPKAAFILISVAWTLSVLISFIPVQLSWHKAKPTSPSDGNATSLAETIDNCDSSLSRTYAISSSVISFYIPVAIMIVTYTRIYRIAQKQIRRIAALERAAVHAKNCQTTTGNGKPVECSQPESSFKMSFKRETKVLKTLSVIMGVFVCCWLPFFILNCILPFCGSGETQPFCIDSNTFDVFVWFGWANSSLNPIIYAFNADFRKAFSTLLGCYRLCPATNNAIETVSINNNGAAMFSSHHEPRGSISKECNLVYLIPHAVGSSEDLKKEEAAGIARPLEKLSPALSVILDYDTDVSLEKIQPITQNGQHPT

This assay deals with D(1A) dopamine receptor (Homo sapiens) (UniProt P21728). Put plainly: Allosteric Agonists of the Human D1 Dopamine Receptor: qHTS. Also: 0% is about no effect. The note with it: HEK293 T-REx D1 cells, calcium flux, agonist mode; at 2 µM; stronger effect = higher value. The text has this:
NIH Chemical Genomics Center [NCGC] NIH Molecular Libraries Probe Centers Network [MLPCN] MLPCN Grant: NS064831-01 Assay Submitter (PI): David Sibley Dopamine receptors (DARs) are involved in the etiology and/or therapy of a number of neuropsychiatric and endocrine disorders. For instance, all receptor-based antiparkinsonian drugs work via stimulating the D1 DAR subtype whereas all FDA-approved antipsychotic agents are antagonists of this receptor. […] There are three different types of allosteric modulators that we are seeking, two of which will stimulate or augment receptor signaling, allosteric agonists and potentiators, while the third, allosteric antagonists, will attenuate receptor signaling. The present primary screening assay measures compound agonism by tracking calcium flux in a […], inducible Hek293 Trex D1 cell line.
Freshly passaged cells are plated in 1536 well black, clear bottom plates at a density of 4000 cells/well in 3 ul of complete media containing 1x tetracycline inducer. After an overnight incubation at […] in 5% CO2, cells are loaded with 2 ul of the no wash Calcium Assay Kit (ABD Bioquest) and incubated at room temperature for 30 to 90 minutes. Agonist read: A 10 cycle (1 second/cycle) baseline measurement is taken and then the FDSS online 1536 pintool delivers 23 nl of compound library (as well as dopamine controls) to the plate. The plate is measured for kinetically at 1 cycle/sec for 180 seconds and is considered to be the agonist portion of the assay (eg, compounds which activate a positive calcium response during this portion are flagged as potential agonists). Following the 180 second read, 1 ul of either an EC20 (positive modulation assay) or EC80 (negative modulation assay) is delivered by an onboard pipette head. Measurements are taken kinetically for an additional 180 seconds.
On the technique in general: Quantitative high-throughput screening tests each substance at several concentrations.
With `CCOc1ccc(Nc2oc(/C=C/c3ccc(F)cc3)nc2C#N)cc1`, the activation is -0.316% (inactive).

For `O=c1n(Cc2cccc(C(F)(F)F)c2)c2ccccc2c2nc(-c3ccccc3)nn12`, the activation is 5.18% (inactive).

On to `CCOC(=O)CC1C(=O)NCCN1c1nc2c(C)cccn2c(=O)c1/C=C1\SC(=S)N(C(C)CC)C1=O` (stereo not given), for which the activation was 265% (active).

For `CCOC(=O)N1CCc2c(sc3c2c(=O)n(Cc2ccccc2)c(=O)n3CC(=O)Nc2cccc(C)c2)C1`, the activation is 47.3% (active).

On to `CCN(CC)c1nn2c(=O)c(C(=O)NCCc3ccccc3)cnc2s1`, for which the activation is -0.903% (inactive).

Turning to `Cc1cccc(C)c1Nc1c(-c2ccccc2O)nc2ncccn12`, the activation was -0.792% (inactive) and 1.73% (inactive).

For `COc1ccc(-c2ccc(CNCCCN3CCOCC3)o2)cc1Cl`, the activation is 3.69% (inactive).

With `Cc1ccc(Nc2nc(CSc3nnnn3-c3ccccc3)cc(=O)[nH]2)cc1`, the activation is 0.0289% (inactive).

As for `CCCS(=O)(=O)c1ncc(Cl)c(C(=O)Nc2scc(-c3ccccc3)c2C(=O)OCC)n1`, the activation was 5.24% (inactive).

For the compound `COc1ccc(NC(=O)CSC2=Nc3ccccc3C3=NC(CC(=O)NCc4ccccc4OC)C(=O)N23)cc1Cl` (stereo not given), the activation is 4.46% (inactive).

As to `Cc1ccc(CN2CCC(CNC(=O)c3cnn(-c4ccc(C)cc4)c3C3CCN(C(=O)OC(C)(C)C)CC3)CC2)cc1`, the activation was 33.1% (active).

Consider `CCOC(=O)c1c(C)[nH]c(CCC(=O)Nc2ccc(OC)c(OC)c2)c1C`, for which the activation was -0.109% (inactive).

Take `COc1cccc(NC(=O)N2CCN(C(=O)c3nsc4ccccc34)CC2)c1`: the activation was 10.2% (inactive).

As for `CCCCCOc1ccc(CSC2=NCCN2)cc1[N+](=O)[O-]`, the activation is 42.9% (active).

On to `Cc1cc(C)c(NC(=O)CSc2nc3nccnc3c(=O)n2CCc2c[nH]c3ccccc23)c(C)c1`, for which the activation is 2.34% (inactive).

Take `Oc1c(Cl)cc(Cl)c(Cl)c1Cc1c(O)c(Cl)cc(Cl)c1Cl`: the activation is 33.5% (active).

On to `CCCC(=O)Nc1ccc2oc(-c3ccc(O)c(Br)c3)nc2c1`, for which the activation was 3.7% (inactive).

As to `COc1ccc(Cl)cc1NC(=O)c1sc2nc3c(cc2c1N)CN(C)CC3`, the activation was 5% (inactive).

For the compound `COc1ccc(CCNC(=O)C2CCCN(Cc3nc(-c4cccc(Cl)c4)oc3C)C2)cc1OC` (stereo not given), the activation is 19.6% (inactive).

Regarding `CO/N=C(/CS(=O)(=O)c1ccc(Br)cc1)c1ccc(OC)cc1`, the activation was 0.348% (inactive).

In the case of `COc1ccc(C(=O)N2CCC(c3nc4ccccc4o3)CC2)cc1`, the activation is 0.0167% (inactive).

For `CSc1ccc(C2C(C(=O)Nc3ccccc3)=C(C)Nc3nc4ccccc4n32)cc1` (stereo not given), the activation was -0.673% (inactive).

With `Cc1c(Nc2cc(N3CCCC(C)C3)c3nonc3c2[N+](=O)[O-])c(=O)n(-c2ccccc2)n1C` (stereo not given), the activation was -0.0536% (inactive).

For `O=S(=O)(NCC1CC1)c1ccc(F)c(Cl)c1`, the activation was 0.965% (inactive).

As to `COc1ccccc1CNS(=O)(=O)c1ccc2c(c1)NC(=O)CS2`, the activation was 4.9% (inactive).

Turning to `Cc1ccc(NC(=O)c2oc3ccccc3c2NC(=O)Cc2cccs2)cc1`, the activation was 5.67% (inactive).

With `CCOc1ccc(C(O)Cn2c(=N)n(CCN3CCCCC3)c3ccccc32)cc1` (stereo not given), the activation is 0.859% (inactive).

Consider `Cc1c(NC(=O)c2cc(=O)c3ccccc3o2)c(=O)n(-c2ccccc2)n1C`, for which the activation is -0.0323% (inactive).

In the case of `CCOC(=O)c1c(S(=O)(=O)NCC(=O)Nc2ccc(Cl)c(C(F)(F)F)c2)c(C)n(C)c1C`, the activation is 6.5% (inactive).

Regarding `c1ccc2c(NC3C4CC5CC(C4)CC3C5)nc(N3CCOCC3)nc2c1` (stereo not given), the activation is 38.3% (active).

Regarding `Cc1ccc(NC(=O)Cn2c(=O)n(-c3ccccc3)c(=O)c3c4c(sc32)CCCC4)cc1`, the activation is 4.64% (inactive).

Take `Cc1ccccc1N/C(SCc1ccc(Cl)cc1)=C(/C#N)C(N)=O`: the activation is 3.17% (inactive).

In the case of `Cc1ccc(NC(=O)CN2C(=O)C(c3ccc(F)cc3)=NC23CCCCCC3)c(C)c1`, the activation is 7.18% (inactive).

For `COc1ccc(-c2cc(-c3ccc(F)cc3)nc3c2COc2ccccc2-3)cc1`, the activation was -0.494% (inactive).

As for `COc1cc(CN2CCC(n3nccc3NC(=O)CCCc3ccccc3)CC2)ccc1O`, the activation was 0.415% (inactive).

As to `Cc1ccc2nc(COc3cccc(NC(=O)Nc4ccc(C)c(Cl)c4)c3)cc(=O)n2c1`, the activation is -0.44% (inactive).

Take `COc1cc(=O)[nH]c(=O)n1C(=O)Cc1ccccc1`: the activation was 3.4% (inactive).

Regarding `O=C(C1CCC(Cn2c(=O)c3sccc3n(Cc3ccccc3F)c2=O)CC1)N1CCCCC1` (stereo not given), the activation is 1.57% (inactive).

Regarding `COc1cccc(N2C(=O)CN(Cc3ccccc3)C2=S)c1`, the activation is 2.26% (inactive).

Take `Cc1cccc(-n2c(SCC(N)=O)nc3c(oc4ccccc43)c2=O)c1`: the activation was -1.27% (inactive).

For `CCc1ccc(-c2nn(-c3ccccc3)cc2CSC(=N)N)cc1`, the activation was 47.5% (active).

Turning to `COc1cc(CNCc2cccs2)cc(Br)c1OC`, the activation is 2.66% (inactive).

`CN(C)CCCN(C(=O)c1ccc(S(=O)(=O)N2CCCCCC2)cc1)c1nc2ccc(Br)cc2s1`: the activation is 42.8% (active).

As for `COc1cccc(Cn2c(SCc3ccc(C(=O)N4CCCCC4)cc3)nc3ccncc32)c1`, the activation was -0.712% (inactive).

Turning to `COc1cccc(CNCCSc2nnnn2C)c1OCc1ccccc1Cl`, the activation was 4.2% (inactive).

As to `COc1ccc(C2(C)NC(=O)N(CC(=O)c3ccc4c(c3)OCO4)C2=O)cc1` (stereo not given), the activation was 38.5% (active).

`CC1=C(c2ccc(Cl)cc2)S(=O)(=O)N=C1N1CCN(c2cc(C)ccc2C)CC1`: the activation was 7.7% (inactive).

On to `CN(C)CCCNC(=S)N1CCN(c2nc(-c3ccccc3)cs2)CC1`, for which the activation is 32.3% (active).

With `CCOc1ccc(CNCCSc2nnnn2C)cc1`, the activation was -0.463% (inactive).

On to `CC(O)c1nc2ccccc2n1Cc1ccc([N+](=O)[O-])cc1` (stereo not given), for which the activation was 0.897% (inactive).

For the compound `CCN1CCN(CCNC(=O)c2ccc(/C=C3/Sc4ccccc4N(Cc4cccc(C)c4)C3=O)cc2)CC1`, the activation was 48.6% (active).

With `Cc1ccc(C(=O)NCCSc2c(C)[nH]c3ccccc23)cc1C`, the activation was 2.99% (inactive).

Turning to `COc1cc(OC)cc(C(=O)N[C@H](C(=O)OCC(=O)NC(C)c2ccccc2)C(C)C)c1` (stereo not given in full), the activation was 119% (active).

With `CCOC(=O)c1ccc(N2C(=O)c3n[nH]c(C)c3C2c2ccc(O)c(OC)c2)cc1` (stereo not given), the activation is 0.253% (inactive).

As for `Cc1oc(-c2ccccc2F)nc1CN1CCC(C(=O)NCCc2ccc(Cl)cc2)CC1`, the activation is 34.8% (active).

On to `Cn1c(=O)c2c(n3c4ccccc4nc13)NC(=O)CC2c1cccc(Cl)c1` (stereo not given), for which the activation was 3.64% (inactive).

Take `CCCC(C)C(=O)Nc1ccc(NC(C)=O)cc1` (stereo not given): the activation is 2.66% (inactive).

Take `CCCn1c(=N)n(CC(O)COc2ccccc2OC)c2ccccc21` (stereo not given): the activation was -0.594% (inactive).

As for `C=CCOc1cccc(CNCc2cccnc2)c1`, the activation is 3.75% (inactive).

Take `CCCCC(=O)NNC(=S)NC(=O)C(c1ccccc1)c1ccccc1`: the activation is 179% (active).

`CCc1ccc2nc(N(CCCN(C)C)C(=O)c3ccc4c(c3)OCCO4)sc2c1`: the activation is 53.9% (active).

Consider `CC(=O)c1cccc(NC(=O)CSc2nc3c(c(=O)[nH]2)CCC3)c1`, for which the activation is 1.96% (inactive).

As to `COc1ccc(C(=O)Nc2cccc(C(=O)OCc3cc(=O)n4c5c(sc4n3)CCCC5)c2)cc1`, the activation was 0.659% (inactive).

On to `c1cnc(NC2C3CC4CC(C3)CC2C4)nc1` (stereo not given), for which the activation is 7% (inactive).

Consider `CCOc1ccc(CNC(=O)c2ccc(CS(=O)c3ccccc3)o2)cc1` (stereo not given), for which the activation was 0.22% (inactive).

Regarding `CC(C)CCN(C(=O)Nc1ccc(Cl)c(Cl)c1)C(C)c1cccs1` (stereo not given), the activation is 23.8% (inactive).

Turning to `Cc1ccccc1NC(=O)CSC1=NCCN1`, the activation is 1.9% (inactive).

Consider `COc1ccc(N2CCN(c3cc(C)nc4nncn34)CC2)cc1`, for which the activation is 5.83% (inactive).

Regarding `Cc1ccc(N(C)C(=O)C2CCN(S(=O)(=O)c3ccc4c(c3)CCCN4C(=O)C3CCC3)CC2)cc1`, the activation was 5.77% (inactive).

Take `COc1ccc(OCCCn2cccc2/C=C2/C(=N)N3OC(C)=CC3=NC2=O)cc1`: the activation is 1.18% (inactive).

With `CC(=O)NC(=S)NNC(=O)c1ccc(Br)cc1`, the activation is 0.645% (inactive).

As for `Cc1c(CCOC(=O)c2cc([N+](=O)[O-])ccc2Cl)sc[n+]1CCCCS(=O)(=O)[O-]`, the activation is 2.52% (inactive).

Regarding `CCCCCN(C(=O)NC(=O)Nc1ccccc1C)S(C)(=O)=O`, the activation is 4.03% (inactive).

On to `COc1ccc(CCNCc2c(C(=O)O)c(C)n(Cc3cccc(C)c3)c2C)cc1OC`, for which the activation was 1.85% (inactive).

As to `OC(CNCC1CCCO1)Cn1c2ccc(Br)cc2c2cc(Br)ccc21` (stereo not given), the activation was 38.5% (active).

Regarding `Cc1ccc(C)c(N2CCN(CCCNC(=O)Nc3ccc(Cl)cc3)CC2)c1`, the activation was 65.5% (active).

On to `C=C(Br)Cn1c(CCCC)nc2ccccc21`, for which the activation was 2.85% (inactive).

For `CCOc1ccc(CNC(=O)c2cc(-c3ccc(Cl)s3)nc3ccccc23)cc1`, the activation is 36.4% (active).

With `COc1ccc(-c2nn3c(-c4ccc(OC)cc4)nnc3c3ccccc23)cc1`, the activation is -0.437% (inactive).

For `Cc1ccc(C2(C)NC(=O)N(CC(=O)Nc3ccccc3C(=O)N3CCCCC3)C2=O)cc1` (stereo not given), the activation is 10.7% (inactive).

For `CCCCCn1c(=O)[nH]c2cc(C(=O)Nc3cc(C)cc(C)c3)ccc2c1=O`, the activation was 0.484% (inactive).

Consider `COc1ccc(/C=C(\C#N)C(=O)ONC2=NCCCCC2)cc1`, for which the activation was 4.53% (inactive).

In the case of `c1ccc2cc(OCCN3CCCC3)ccc2c1`, the activation is 5.59% (inactive).

Consider `O=C(c1cccs1)c1cn(CCOc2ccc(Cl)cc2)c2ccccc12`, for which the activation was -1.61% (inactive).

For the compound `Cc1sc(C2C(C#N)=C(N)N(c3cccc(Cl)c3)C3=C2C(=O)CCC3)cc1CN1CCOCC1` (stereo not given), the activation is -0.583% (inactive).

Values taken from PubChem BioAssay AID504660 (National Center for Advancing Translational Sciences (NCATS), 2011).
